From PubChem BioAssay (EPA / NIEHS) come the findings set out here.

Active and inactive are the calls of the source. Rule for the calls: active = hit-call score of the fitted dose curve at least 0.9, where 1 is the maximum; inactive = score below 0.9.

This test in a line: ATG_Sox_CIS: Attagene CIS-FACTORIAL HepG2 Assay for human SRY-box transcription factor (SOX) (AID 2282960). The following applies: HepG2 Attagene cis-factorial SOX reporter, mRNA; actives raise or lower the signal. As to the method: ATG_CIS is a cell-based, multiplexed-readout assay that uses HepG2, a human liver cell line, with measurements taken at 24 hours after chemical dosing in a 24-well plate.ATG_Sox_CIS is one of 52 assay component(s) measured or calculated from the ATG_CIS assay. It is designed to make measurements of mRNA induction, a form of inducible reporter, as detected with fluorescence intensity signals by Reverse transcription polymerase chain reaction (RT-PCR) and Capillary electrophoresis technology.Data from the assay component ATG_Sox_CIS was analyzed into 1 assay endpoint. This assay endpoint, ATG_Sox_CIS, was analyzed with bidirectional fitting relative to DMSO as the negative control and baseline of activity. Using a type of inducible reporter, measures of mRNA for gain or loss-of-signal activity can be used to understand the reporter gene at the transcription factor-level as they relate to the gene SOX1. Furthermore, this assay endpoint can be referred to as a primary readout, because this assay has produced multiple assay endpoints where this one serves a reporter gene function. To generalize the intended target to other relatable targets, this assay endpoint is annotated to the dna binding intended target family, where the subfamily is HMG box protein.
Human liver HepG2 cells are transiently transfected with multiple reporter transcription units (MRTUs) in 6-well plates using FuGene 6 reagent (Roche; 3 ml FuGene/1 mg DNA). The MRTU constructs are regulated by a cis-regulating element (promoter). […] A major difference between the CIS and TRANS system is that in CIS activities of endogenous TFs are measured, whereas the TRANS assay evaluates changes in activities of exogenous, chimeric NR-Gal4 proteins. […] At the end of 24 hour incubation, total RNA was isolated using TriZol reagent (Invitrogen). The isolated RNA is then reverse-transcribed using oligo(dT) primer and Mo-MLV reverse transcriptase (Invitrogen) with DNAse I (Ambion) treatment for 30 min. The one-tenth of the produced cDNA was amplified by PCR using Taq DNA polymerase (Invitrogen) and two reporter sequence-specific primers. The PCR products were fluorescently labeled by primer extension with 6-arboxyfluorescein (6-FAM) 5'-labeled reporter sequence-specific primer (2 min at 95 C, 20 s at 68 C and 10 min at 72 C) and these products were digested with 5U of HpaI (New England Biolabs) for 2h at 37 C. The fragments were purified using Qiaquick PCR columns (Qiagen), analyzed on an ABI 3130xL genetic analyzer (Applied Biosystems) with peak positions identified by using a set of X-rhodamine (ROX)-labeled MapMarker1000 molecular weight standards (BioVentures). The raw capillary electrophoresis data was processed using Attagraph software (Attagene).
`Nc1ccc(Cl)c([N+](=O)[O-])c1`: the outcome was inactive.
Turning to `O=C(O)c1ccc(O)cc1`, the compound was classed as inactive.
For `FC(F)(F)COCC(F)(F)F`, the compound was classed as inactive.
As for `CCCCOCC`, the compound was classed as inactive.
Regarding `CC(C)=CCCC(C)CCOC=O` (stereo not given), the call was inactive.
On to `CCCCCCOC(=O)CCC`, for which the compound was classed as inactive.
Take `N#Cc1ccc(CC(=O)c2cccc(C(F)(F)F)c2)cc1`: the compound was called inactive.
On to `OC[C@H]1O[C@@H]2O[C@H]3[C@H](O)[C@@H](O)[C@@H](O[C@H]4[C@H](O)[C@@H](O)[C@@H](O[C@H]5[C@H](O)[C@@H](O)[C@@H](O[C@H]6[C@H](O)[C@@H](O)[C@@H](O[C@H]7[C@H](O)[C@@H](O)[C@@H](O[C@H]8[C@H](O)[C@@H](O)[C@@H](O[C@H]9[C@H](O)[C@@H](O)[C@@H](O[C@H]1[C@H](O)[C@H]2O)O[C@@H]9CO)O[C@@H]8CO)O[C@@H]7CO)O[C@@H]6CO)O[C@@H]5CO)O[C@@H]4CO)O[C@@H]3CO`, for which the compound was called inactive.
With `C[C@H]1C[C@@H](O)CC(C)(C)C1`, the compound was called inactive.
As to `CCNCCO`, the compound was called inactive.
As to `O=C(O)CNc1ccccc1`, the compound was classed as inactive.
On to `C=C(C)C(=O)OCCOC1CC2CC1C1C=CCC21` (stereo not given), for which the compound was classed as inactive.
On to `CCC1(c2ccccc2)C(=O)NCNC1=O`, for which the compound was called inactive.
In the case of `COC(C)(C)CCCC(C)CC=O` (stereo not given), the call was inactive.
On to `C[C@H]1O[C@@H](O[C@H]2[C@@H](O)C[C@H](O[C@H]3[C@@H](O)C[C@H](O[C@H]4CC[C@@]5(C)[C@H](CC[C@@H]6[C@@H]5C[C@@H](O)[C@]5(C)[C@@H](C7=CC(=O)OC7)CC[C@]65O)C4)O[C@@H]3C)O[C@@H]2C)C[C@H](O)[C@@H]1O`, for which the compound was classed as inactive.
With `CCCC(=O)c1ccccc1`, the outcome was inactive.
As for `C=CC(C)(O)CCC=C(C)C` (stereo not given), the call was inactive.
Then `Cc1c(Cl)cccc1[N+](=O)[O-]`, with “inactive”; and `CCc1ccc(O)cc1`, with “inactive”; and `CCCCC(CC)C(=O)OC(C)C` (stereo not given), with “inactive”.
Regarding `CC(=O)OCCCc1ccccc1`, the compound was classed as inactive.
To `CCC(C)=O` belongs “inactive”; to `ClC(c1ccccc1)(c1ccccc1)c1ccccc1`, “inactive”.
For the compound `CC=Cc1ccc(OCC)c(O)c1`, the compound was called inactive.
Then `CCCCOC(=O)CCCCCCCC(=O)OCCCC`, with “inactive”; and `O=C(O)COCC(=O)O`, with “inactive”.
Turning to `COc1ccccc1[N+](=O)[O-]`, the result was inactive.
Then `C1CCOC1`, with “inactive”; and `NC(=S)NNC(N)=S`, with “inactive”.
With `CS(=O)(=O)OCCCCOS(C)(=O)=O`, the result was inactive.
Regarding `O=C(CS)OCCOC(=O)CS`, the outcome was inactive.
Consider `C=Cc1ccc(C)cc1`, for which the outcome was inactive.
With `CCCCCCCC/C=C\CCCCCCCC(=O)OCC`, the outcome was inactive.
As to `O=C(O)c1cccnc1C(=O)O`, the compound was classed as inactive.
In the case of `OCCOCCN1CCN(C2=Nc3ccccc3Sc3ccccc32)CC1`, the outcome was inactive.
`CC(C)(N=C=O)c1cccc(C(C)(C)N=C=O)c1`: the call was inactive.
Take `CC=CC=CCOC(=O)C(C)C`: the call was inactive.
Consider `Brc1ccc(Br)c(Br)c1`, for which the compound was called inactive.
In the case of `CCCCCCCCCCCCCCCC(=O)OC/C=C(C)/C=C/C=C(C)/C=C/C1=C(C)CCCC1(C)C`, the compound was classed as inactive.
Take `O=C(Nc1ccc([N+](=O)[O-])cc1)Nc1ccc([N+](=O)[O-])cc1` (tested in a mixture with another compound): the compound was called inactive.
